tim23-1 inh – growth inhibitors of tim23-1 mutant yeast, primary screen, luminescence, uHTS. S. cerevisiae tim23-1 growth, BacTiter-Glo luminescence, 24 h. inhibition, % at 20 µM. actives 1.3% (n = 330,000). AID 463212, 2010;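 active means growth inhibition of the mutant yeast at or above 50%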;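 further: temperature-sensitive mutant grown at 25 °C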
NALP1 inh – NALP1 inflammasome inhibitors in reconstituted yeast, colorimetric, S. cerevisiae, triplicate retest. actives 0.61% (n = 280,000). AID 2071, 2009. inhibition, % at 10 µM. S. cerevisiae NALP1/ASC/caspase-1 growth, X-gal OD620, 72 h; in the data active means inhibition mostly above about 24%, no sharp cut-off; inactive means mostly below about 32%
NALP3 yeast inh – NALP3 inflammasome inhibitors in reconstituted yeast, primary screen, luminescence, uHTS | Yeast reconstituted NLRP3/ASC/caspase-1, beta-gal luminescence, 24 h | actives 0.39% (n = 330,000) | inhibition, % at 10 µM;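 active means inhibition of 50% or more; inactive means inhibition below 50%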
tim10-1 inh – growth inhibitors of tim10-1 mutant yeast, primary screen, luminescence, uHTS. S. cerevisiae tim10-1 ts strain growth, BacTiter-Glo, 24 h. AID 463190, 2010. inhibition, % at 20 µM. actives 2.2% (n = 330,000);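 active means inhibition of at least 40%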;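 further: mutant grown at 25 °C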
TIM10 inh – growth inhibitors of isogenic TIM10 control yeast, primary screen, counter-screen for tim10-1 yeast inhibitor project, luminescence, uHTS | inhibition, % at 10 µM | S. cerevisiae TIM10 strain growth, BacTiter-Glo luminescence, 24 h | actives 1.4% (n = 330,000);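 active means inhibition of 40% or more at the single tested concentration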;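 further: wild-type TIM10 isogenic control strain grown at permissive 25 °C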
NALP3 confirm – NALP3 inhibitors retested in yeast, confirmation, luminescence, single concentration; yeast expressing human NALP3; AID 435006, 2010; inhibition, % at 10 µM; actives 81% (n = 1,300); shares compounds with NALP3 yeast inh; in the data active means inhibition above about 48%
Casp1 ASC ctr – CASP1-PYCARD signaling inhibition in yeast, confirmatory test, counterassay for NLRP3 inhibitor program, one-dose; shares compounds with NALP3 yeast inh; inhibition, % at 10 µM; actives 66% (n = 1,000); yeast expressing Caspase-1-ASC, luminescence counter screen
NALP3 retest – NALP3 inhibitors in yeast, repeat test, confirmation, luminescence, single concentration, retest; yeast expressing human NALP3, luminescence read-out; inhibition, % at 10 µM; shares compounds with NALP3 yeast inh; actives 53% (n = 1,000)
A number is an active result; - = inactive; . = not tested or not shown. Hits are enriched below; roughly 4% of the tested compounds scored in any of these assays. Unless noted, no stated cut-off is given here; in the data, active means inhibition above about 50%; inactive means the rest.

SMILES	tim23-1 inh	NALP1 inh	NALP3 yeast inh	tim10-1 inh	TIM10 inh	NALP3 confirm	Casp1 ASC ctr	NALP3 retest
O=c1[nH]c(/C=C\c2ccccc2F)nc(O)c1[N+](=O)[O-]	-	-	-	-	-	.	.	.
Cc1nc2ccccc2n1Cc1ccccc1	-	-	-	-	-	.	.	.
CCc1cc(Cn2nc(-c3ccccc3)cc2C(=O)NCc2cccc(Br)c2)on1	-	.	-	-	-	.	.	.
O=C(COC(=O)C1CCC1)NCCc1ccc(Cl)cc1Cl	-	-	-	-	-	.	.	.
O=C(Nc1cccc(O)c1)c1noc2c1CCc1ccccc1-2	-	-	63	-	-	58	52	57
CNC(=O)c1c(O)c2cccc3c2n(c1=O)CCC3	-	-	50	-	-	64	-	-
O=C(CNc1ccc2ccccc2c1)N/N=C/c1ccncc1	-	-	-	-	-	.	.	.
COc1ccc(CC(=O)Nc2ccc(-c3noc(-c4cc(OC)c(OC)c(OC)c4)n3)cc2)cc1	-	-	58	-	-	-	.	.
COc1ccccc1-c1cc(C(=O)NC2CCCC2)no1	-	-	53	-	-	50	50	-
O=C(Nc1ccc(Nc2ccccc2)cc1)c1ccco1	-	-	75	-	-	70	79	75
O=C(COC(=O)Cn1cc(C(F)(F)F)ccc1=O)Nc1ccc(Br)cc1F	-	.	-	-	-	.	.	.
CC(C)(C)Nc1ncnc2c1cnn2-c1ccccc1	-	.	66	-	-	74	80	73
Cn1c(SCC(=O)NNC(=O)c2ccccc2Br)nnc1C(F)(F)F	-	.	-	-	-	.	.	.
O=c1[nH]nc(Cc2ccc([N+](=O)[O-])cc2)c2ccccc12	-	-	-	-	-	.	.	.
CC(OC(=O)c1ccc(S(=O)(=O)N2CCCCC2)cc1)C(=O)NC1CCCCC1C (centres undefined)	-	-	-	-	-	.	.	.
COc1ccc2oc(=Nc3cccc(F)c3)c(C(N)=O)cc2c1	-	-	50	-	-	62	63	-
COc1ccc(CCNC(=O)c2ccc3ccccc3n2)cc1	-	-	52	-	-	67	-	-
Cc1ccccc1NS(=O)(=O)c1c(C(=O)N2CCCCCC2)c(C)n(C)c1C	-	-	-	-	-	.	.	.
CCOC(=O)c1ccc(N2C(=O)CC(N3CCN(Cc4ccccc4)CC3)C2=O)cc1 (centres undefined)	-	-	-	-	-	.	.	.
O=C(Nc1ccc(Nc2ccccc2)cc1)c1ccc(F)cc1	-	-	62	-	-	78	59	53
CCCC(=O)Nc1nc(-c2ccc(Cl)s2)cs1	-	-	-	-	-	.	.	.
C[C@@H](C[C@@H](O)[C@H](O)C(C)(C)O)[C@@H]1CC[C@]2(C)C3=CC[C@H]4C(C)(C)C(=O)CC[C@]4(C)[C@H]3CC[C@@]12C	-	44	62	-	-	76	.	.
O=C(Nc1cccnc1)c1cc(Br)c(Br)s1	-	.	-	-	-	.	.	.
N#C/C(=N\Nc1ccc(Cl)cc1)C(N)=S	-	.	75	-	-	90	.	.
CC1CN(C(=O)Nc2ccc(F)cc2F)CC(C)O1 (centres undefined)	-	-	-	-	-	.	.	.
SMILES	tim23-1 inh	NALP1 inh	NALP3 yeast inh	tim10-1 inh	TIM10 inh	NALP3 confirm	Casp1 ASC ctr	NALP3 retest
CC(Sc1n[nH]c(-c2cccs2)n1)C(=O)N1CCCC1 (centres undefined)	-	.	-	-	-	.	.	.
Nc1ccc(S(=O)(=O)Nc2nccc(/C=C/c3cccc(Br)c3)n2)cc1	-	-	-	-	-	.	.	.
CSc1ncc(C(=O)Nc2ccccc2)cn1	-	-	59	-	-	72	57	55
O=C(Nc1nnc(-c2ccco2)s1)c1ccccc1	-	-	53	-	-	58	57	-
Cn1c(SCc2nc(-c3ccc(Br)cc3)no2)nnc1-c1ccco1	-	-	58	-	-	71	61	-
CC1=CC(=O)C=C(C)C1=NOC(=O)c1cccc([N+](=O)[O-])c1	-	-	-	-	-	.	.	.
CC(C)C(NC(=O)c1ccccc1NC(=O)c1ccccc1)C(=O)NCCCn1ccnc1 (centres undefined)	-	-	-	-	-	.	.	.
COc1ccccc1-c1nnc2sc(-c3cc4ccccc4o3)nn12	-	-	59	-	-	70	.	.
C=CCOc1nc2c(c(=O)n(Cc3ccc(Cl)cc3)c(=O)n2C)n1C	-	-	55	-	-	-	-	-
CCc1cc2c3c(c1)/C(=C1/SC(N)=NC1=O)C(=O)N3C(C)(C)C=C2C	-	-	-	-	-	.	.	.
Nc1ncc(Br)cc1S(=O)(=O)N1CCCCCC1	-	-	53	-	-	59	56	-
COc1cccc(NC(=O)c2cnc(SC)nc2)c1	-	-	69	-	-	72	68	58
Cc1ccc(OCCn2c(=S)[nH]c3ccccc32)c(C(C)C)c1	-	-	75	-	-	81	56	-
CC(=O)c1cccc(S(=O)(=O)NCC(C)(C)N2CCOCC2)c1	-	-	-	-	-	.	.	.
CCCCn1cnc2c(oc3nc4c(cc32)CCCC4)c1=O	-	-	-	-	-	.	.	.
O=C1/C(=C/c2ccc([N+](=O)[O-])cc2)CCc2ccccc21	-	-	-	-	-	.	.	.
CCOc1ccccc1C(=O)Nc1ccccc1O	-	-	54	-	-	57	56	55
c1ccc(C2Nc3ccccc3C3OCCCC23)cc1 (centres undefined)	-	-	62	-	-	54	-	58
O=C(Nc1ccccn1)c1ccc(Cl)s1	-	-	-	-	-	.	.	.
COCCNS(=O)(=O)c1ccc(Cl)c(C(=O)NC2CCN(Cc3ccccc3)CC2)c1	-	-	-	-	-	.	.	.
CC(=O)Nc1cccc(NC(=O)c2cccc3cccnc23)c1	-	-	-	-	-	.	.	.
CC(C)NC(=O)c1c(O)c2ccccc2[nH]c1=O	-	-	54	-	-	72	-	53
CCn1c(-c2cc(-c3ccc(OC(C)C)cc3)nc3ccccc23)n[nH]c1=S	-	-	54	-	-	-	.	.
Cc1nc2ccccc2c(N)c1C(=O)/C=C/c1ccccc1	-	-	75	-	-	74	56	-
COc1cc(/C=C(\C#N)c2nc3ccccc3o2)ccc1O	-	-	-	-	-	.	.	.
CCN(C(=O)COC(=O)/C=C/c1ccco1)C1CCCCC1	-	.	-	-	-	.	.	.
Cc1cc(C)c(C(=O)/C=C/c2ccc3c(c2)OCO3)c(=O)[nH]1	-	-	-	-	-	.	.	.
CCN(CC)CCN(C(=O)c1ccc(S(=O)(=O)N(C)C2CCCCC2)cc1)c1nc2c(C)cccc2s1	-	-	-	-	-	.	.	.
O=S(=O)(c1cnc(Cl)c(Br)c1)N1CCCCCC1	-	-	53	-	-	55	-	-

High-throughput results deposited in PubChem BioAssay by Sanford-Burnham Center for Chemical Genomics.
